# Source: PubChem BioAssay AID2685 (National Center for Advancing Translational Sciences (NCATS), 2010)
# Among all 320,000 compounds or so, about 2,100 (0.66%) were called active. Inconclusive results (about 53%) are left out. This is one part of a sample in which actives are shown more often than they occur. The call rests on the fitted dose curve; in most records, active means well fitted inhibition curve with a large enough effect in the signal ratio, with a control signal flat (not every such curve was filed as active); inconclusive means small, poorly fitted or top-dose-only effect, or effect the other way, or a change in a side signal; inactive means flat fitted curve, though single readings scatter; the % refers to the signal ratio.
# Assay: qHTS Assay for Lipid Storage Modulators in Drosophila S3 Cells;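 on cell number change: cells counted by Cell Tracker Red CMTPX staining in the red channel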; on lipid storage change, negative = inhibition: on the % scale 0 is the no-effect control and ±100 the full control effect
# Details: BODIPY lipid droplet fluorescence, 18-24 h, cells fed with added oleic acid; cell number change: measured here: cell count max response; series mostly up to 46.1 µM
# Source text: NIH Molecular Libraries Probe Production Centers Network [MLPCN] NIH Chemical Genomics Center [NCGC] MLPCN Grant: 1 R03 MH085686-01 Assay Submitter (PI): Beller, Mathias; Max-Planck-Institut fur Biophysikalische Chemie NCGC Assay Overview: Storing lipids as a reservoir for energy or the anabolism of elementary metabolites is a common feature of probably all cells and is conserved from bacteria to humans. The universal cellular lipid storage organelle is the so-called lipid storage droplet (LD). Although ubiquitous, LDs share a simple structure composed of a hydrophobic core that harbors the storage lipids, which is shielded by a droplet-specific phospholipid monolayer to which proteins are attached. The current model of LD biogenesis involves an incorporation of the lipid core into the membrane leaflets of the endoplasmic reticulum (ER) followed by a subsequent budding-like maturation of a LD, which ultimately pinches off. Once released, LD volume can increase by localized lipogenesis or fusion of existing droplet. Storage lipids are re-mobilized enzymatically by lipase activity. Lipase regulation in the adipocyte is heavily studied and involves multiple components including catecholamine signaling, the LD-associated proteins Perilipin and comparative gene identification (CGI-58) and at least two lipases named hormone sensitive lipase (HSL) and adipocyte triglyceride lipase (ATGL). LD regulation outside of the adipocyte is poorly understood and only few components are known. However, there is an urgent need to learn more about ectopic fat depots as mislocalized storage of lipids, for example in the liver or muscle, is an eminent health problem associated with insulin resistance or the metabolic syndrome. We developed a laser-scanning cytometer assay to enable 1,536-well screening and combined the results of the small molecules screen with an RNAi database based on lipid storage.
# Triacsin C (Sigma-Aldrich T-4540), an inhibitor of long-chain fatty acyl CoA synthetase that blocks synthesis of triglycerides, was used as a positive control for lipid under-storage. A total of 23 nL of compound solution of different concentrations were transferred to the assay plates using a Kalypsys pin tool equipped with a 1,536-pin array containing 10-nL slotted pins (FP1S10, 0.457-mm diameter, 50.8 mm long; V&P Scientific). One microliter of oleic acid (400 uM) was added, and the plate was lidded with stainless steel rubber gasket lined lids containing pinholes. […] Fluorescence was detected by excitation of the fluorophores with a 488-nm laser on an Acumen Explorer (TTP Lab Tech). The total intensity in channel 2 (500-530 nm) reflected lipid droplet accumulation. Cells were detected using channel 3 (575-640 nm) with 5-um width and 100-um depth filters. The ratio of the number of objects in PMT channel 2 over the number of objects in PMT channel 3 was also calculated. Percent activity was computed relative to an internal control (100% inhibited lipid droplet deposition due to the presence of 20 uM Triacsin C), which was added to 32 wells/plate.
# Potency means the concentration at half of the fitted maximal effect.
Compound,Potency,cell number change,"lipid storage change, negative = inhibition"
CN1CCc2nc(NC(=O)c3cccc(S(=O)(=O)N4CCc5ccccc54)c3)sc2C1,inactive,12.6%,–
CCNC(=S)N1CCN(c2ccccn2)CC1,inactive,12.6%,–
CCn1cc(CN2CCC(Oc3ccc(C(=O)N4CCCCC4)cc3)CC2)cn1,inactive,–,–
CCC1CCCCN1CCCNC(=O)c1ccc2c(c1)NC(=O)CS2 (centres undefined),inactive,20.8%,–
CCCN(CC(=O)Nc1ccccc1C)C(=O)c1ccc(N2CCCCC2)c([N+](=O)[O-])c1,inactive,-25%,–
CCCNc1nc2c(c(=O)n(C)c(=O)n2C)n1CCCc1ccccc1,inactive,-29.8%,–
COC(=O)C1CCN(C(=O)c2ccc(Cl)c(S(=O)(=O)NCc3cccnc3)c2)CC1,inactive,20.6%,–
CCc1ccc(NC(=O)CSc2nc3ccccc3nc2N2CCCCC2)cc1,13 µM (active),25.4%,–
O=C(Nc1ccccn1)c1cc2ccccc2o1,inactive,-2.14%,–
CCS(=O)(=O)c1ncc(Cl)c(C(=O)Nc2ccc(S(=O)(=O)N3CCC(C)CC3)cc2)n1,1.3 µM (active),-22.6%,–
Cc1nc2ccc(NS(=O)(=O)c3ccc(F)cc3)cc2s1,inactive,20%,–
O=C(NCCc1ccc(Cl)cc1)c1ccc(CS(=O)Cc2ccc(Cl)cc2)o1 (centres undefined),inactive,–,–
CCOCCCNC(=O)Cn1cc2c(n1)CCCC2,inactive,13.2%,–
CC1=C(C(=O)OCC(C)C)[C@]23C(=O)c4ccccc4[C@@]2(O1)OC(N)=C3C#N,inactive,-12%,–
COc1ccc2[nH]c(=O)c(CN(CCN(C)C)C(=O)NCc3ccccc3)cc2c1,inactive,17.8%,–
COc1cccc(/C=C/C(=O)OCC(=O)c2c[nH]c3ccccc23)c1,9.2 µM (active),-14.3%,–
COc1ccc(N2C(=O)CN(Cc3ccc(OC)c(OC)c3)C2=S)cc1,inactive,10.4%,–
CCOc1ccccc1N=NC1C(=O)N(C(N)=S)N=C1C (centres undefined),inactive,-0.35%,–
O=C(O)CC1C(=O)NCCN1CCCc1ccccc1 (centres undefined),inactive,–,–
CC(=O)Oc1ccc(C(=O)Nc2ccc(S(=O)(=O)N3CCOCC3)cc2)cc1,inactive,-28%,–
Cc1ccc(/C=N/NC(=O)c2csc3c2CCCC3)cc1,16.4 µM (active),-23.6%,–
CC1CCN(c2ccccc2NC(=O)c2ccc([N+](=O)[O-])o2)CC1,inactive,8.97%,–
Cc1ccc(C)c(OCCC(=O)Nc2cccc(S(=O)(=O)N3CCCCC3)c2)c1,7.31 µM (active),-9.88%,–
CCc1ccccc1NC(=O)CN(c1ccc(OC)cc1OC)S(=O)(=O)c1ccccc1[N+](=O)[O-],inactive,-4.08%,–

Compound,Potency,cell number change,"lipid storage change, negative = inhibition"
COc1ccccc1N1CCN(CC(O)COc2ccc3c(c2)CCC3)CC1 (centres undefined),inactive,1.49%,–
O=C(/C=C/c1ccccc1[N+](=O)[O-])NCCN1C(=O)S/C(=C\c2ccc(F)cc2)C1=O,inactive,-11.5%,–
CCCn1c(SCC(=O)Nc2nnc(C)s2)nnc1-c1ccoc1C,inactive,-14%,–
Cc1ccc(C(=O)NNC(=O)c2ccc(S(=O)(=O)N3CCOCC3)cc2)cc1,inactive,13.5%,–
CC(C)(C)C(=O)NCCN1CCN(C(=O)C(C)(C)C)CC1,inactive,3.18%,–
COCC(C)NC(=O)C(C)N1c2cccc3cccc(c23)S1(=O)=O (centres undefined),inactive,3.31%,–
CN1CCN(C2=NC(=O)/C(=C/c3ccccc3OS(=O)(=O)c3ccccc3)S2)CC1,inactive,6.94%,–
CCOC(=O)c1c(NC(=O)COC(=O)Cn2c(C(F)(F)F)nc3ccccc32)sc(C)c1C,inactive,2.48%,–
CCCCCOCC(O)CCC(=O)NN (centres undefined),inactive,-19%,–
CCCc1cc(=O)oc2cc(C)cc(OCC(=O)NCc3ccncc3)c12,inactive,4.58%,–
Cn1c(SCc2ccc(Br)cc2)nc2ccccc2c1=O,inactive,-15.2%,–
COc1ccc(NS(=O)(=O)CC23CCC(CC2=O)C3(C)C)cc1 (centres undefined),inactive,6.22%,–
CCn1cc(C(=O)N(C)Cc2ccc(OC(F)F)cc2)c(=O)c2ccc(C)nc21,18.4 µM (active),19.2%,–
Cc1ccc(/C=C/C(=O)Nc2sc(C)c(C)c2C(=O)OC(C)C)o1,inactive,0.157%,–
O=C(Nc1ccccc1-c1nc2ccccc2[nH]c1=O)c1cccs1,9.2 µM (active),7.26%,–
COC(=O)[C@H](CC(C)C)NC(=O)CCc1nnc(COc2ccccc2)o1,18.4 µM (active),-24.9%,–
CCOC(=O)C1(Cc2ccc(Cl)cc2)CCN(C(=O)c2cc(C)nc(C)n2)CC1,inactive,-4.86%,–
CCOC(=O)C1CCN(C(=O)c2cccc(N3C(=O)NC4CC3(C)Oc3ccc(C)cc34)c2)CC1 (centres undefined),inactive,–,–
CC(C)(C)NC(=O)C1CCC(CNS(=O)(=O)c2cccc3nsnc23)CC1 (centres undefined),18.4 µM (active),–,–
O=C(c1ccc([N+](=O)[O-])cc1)N1CCN(Cc2ccccc2)CC1,inactive,11.4%,–
O=C(NCc1ccco1)C1CCCN1C(=O)Nc1cccc(Cl)c1 (centres undefined),inactive,3.19%,–
Cn1c(CNC(=O)OC(C)(C)C)nnc1SCc1c(Cl)cccc1Cl,inactive,-2.58%,–
Oc1cccc(N2Cc3ccccc3C2)c1,inactive,-1.3%,–
CCCNC(=O)c1ccc2c(c1)S(=O)(=O)c1ccccc1C2=O,inactive,6.31%,–

Compound,Potency,cell number change,"lipid storage change, negative = inhibition"
Cn1c(=O)oc2cc(S(=O)(=O)NCc3ccco3)ccc21,inactive,0.921%,–
CCCCN(C(=O)c1nn(C)c(=O)c2ccccc12)c1c(N)n(CC(C)C)c(=O)[nH]c1=O,inactive,3.88%,–
Cc1ccc(S(=O)(=O)N2CCOCC2)cc1NC(=O)COC(=O)CNC(=O)c1ccccc1,inactive,5.41%,–
Cc1cc(NC(=O)COC(=O)CSc2nc3cc(Cl)ccc3n2Cc2ccccc2)no1,inactive,-15.1%,–
CS(=O)(=O)N1CCC(C(=O)NCC2CCCO2)CC1 (centres undefined),2.31 µM (active),-2.74%,–
Cc1c(C)c2ccc(OC(C)C(=O)N3CC[C@@]4(O)CCCC[C@H]4C3)c(C)c2oc1=O (some centres undefined),5.8 µM (active),-28.5%,–
Cc1cc(C(=O)N2CCCC(C(=O)c3ccc4ccccc4c3)C2)nn1C (centres undefined),inactive,11.4%,–
CCOC(=O)c1c(S(=O)(=O)NCC(=O)Nc2ccc(OC)cc2)c(C)n(C)c1C,inactive,–,–
Cc1nn(Cc2ccc(Cl)cc2)c(C)c1NC(=O)CCCn1nc([N+](=O)[O-])c(Cl)c1C,inactive,-11.8%,–
C/C(=N\NC(=O)c1nnn(-c2nonc2N)c1CSc1ccccc1)c1ccco1,inactive,–,–
CSc1cccc(NC(=O)C(C)NS(=O)(=O)c2ccc(F)cc2)c1 (centres undefined),inactive,–,–
CCOC(=O)c1c(NC(=O)Cn2cnc([N+](=O)[O-])n2)sc2c1CCC(C)C2 (centres undefined),inactive,2.74%,–
CC1CCN(CCCCOc2ccccc2F)CC1,inactive,12.3%,–
CC(Nc1nc2ncn(Cc3ccccc3)c2c(=O)[nH]1)C(=O)O (centres undefined),inactive,-0.475%,–
CCOC(=O)COc1nc2c(c(-c3ccco3)c1C#N)CCc1ccccc1-2,inactive,3.1%,–
COc1cc(/C=C2/SC(=S)N(CCC(=O)Nc3ccccc3)C2=O)cc(OC)c1OC,1.84 µM (active),–,–
COc1ccc(/C(O)=C2/C(=O)C(=O)N(CCCN(C)C)C2c2ccccc2)cc1Cl (centres undefined),13 µM (active),2.04%,–
Cc1onc(-c2ccccc2Cl)c1C(=O)Nc1ccccc1,inactive,6.9%,–
CCN1CCCC1CNCc1ccc(Cl)cc1Cl (centres undefined),7.31 µM (active),-167%,–
CCO[C@@H]1OC(C(=O)N2CCN(Cc3ccccc3)CC2)=C[C@H](C2CC2)[C@H]1CCCO,inactive,7.31%,–
Nc1cccc(C#Cc2ccc3c(=O)c4ccccc4oc3c2)c1,inactive,-4.2%,–
O=C(CN1C(=O)c2ccccc2S1(=O)=O)Nc1ccccc1C(=O)NCc1ccco1,inactive,-1.22%,–
Cc1ccc(-n2nnnc2SCCNS(=O)(=O)c2ccccc2)cc1C,inactive,-14.2%,–
CCOc1cc(/C=C2\COc3ccccc3C2=O)cc(Br)c1OCC(=O)N(C)C,inactive,21.8%,–

Compound,Potency,cell number change,"lipid storage change, negative = inhibition"
Cc1c(NC(=O)COc2cccc(F)c2)c(=O)n(-c2ccccc2)n1C,inactive,-5.04%,–
Cc1ccc2nc(SCC(=O)Nc3cc(C)on3)nc(=O)n2c1,–,23.9%,-10.5% [at 0.0737 µM] (inactive)
Cc1cc(/C=C2\SC(=S)N(Cc3ccco3)C2=O)c(C)n1-c1ccccc1,inactive,-3.86%,–
CC(Oc1ccc(-c2nnco2)cc1)C(=O)N1CCOCC1 (centres undefined),inactive,6.36%,–
CCn1nc(NC(C)=O)c2cc3cccc(C)c3nc21,inactive,–,–
O=C(Nc1ccc(S(=O)(=O)N2CCOCC2)cc1)c1ccccc1,inactive,-4.33%,–
COc1cc(NC(=O)CSc2nnnn2C2CCCC2)cc(OC)c1,inactive,5.13%,–
CCc1nnc(NC(=O)CCC(=O)NCc2ccc(C)cc2)s1,inactive,–,–
CCOC(=O)N1CCN(Cc2nnc(-c3ccccc3C)o2)CC1,inactive,3.5%,–
COc1ccccc1OCc1cc(C(=O)N2CCCC(OCc3cccnc3)C2)no1 (centres undefined),inactive,8.19%,–
OC1(CN2CCOCC2)C2CN3CCN(C2)CC1(c1ccccc1)C3 (centres undefined),inactive,10%,–
CCn1c(=O)cc(SCC(=O)NCc2ccccn2)c2ccccc21,inactive,–,–
O=C(COc1ccccc1)N1CCNC1=O,11.6 µM (active),-10.9%,–
CNC(=O)/C(C#N)=C/c1c(F)cccc1Cl,10.3 µM (active),-9.91%,–
O=C(Nc1cccc(S(=O)(=O)N2CCCC2)c1)c1cccc(S(=O)(=O)N2CCOCC2)c1,1.84 µM (active),-9.73%,–
O=C1C=Cc2ccccc2/C1=C/c1[nH]c(=O)[nH]c1O,inactive,1.79%,–
COc1cccc(NC(=O)COc2ccc(C(=O)N3CCN(C)CC3)cc2)c1,inactive,10.4%,–
COc1ccc([N+](=O)[O-])cc1NCC(=O)Nc1cc(S(=O)(=O)N2CCCCC2)ccc1C,16.4 µM (active),-23.1%,–
O=C(NC1CC2CCCC(C1)N2C(=O)Nc1ccccc1)c1ccncc1 (centres undefined),inactive,23.5%,–
C=CCn1c(SCC(=O)Nc2nccs2)nnc1-c1cc2cccc(OC)c2o1,inactive,-25.4%,–
Cc1cccc(NC(=O)c2ccc(NCCc3ccccc3)c([N+](=O)[O-])c2)c1,16.4 µM (active),11.4%,–
